Measured values published in PubChem BioAssay AID1159580 (chemical genetic matrix, 2015).
Values joined by “and” are separate entries in the source; they are usually repeats but may differ in a detail not shown here. Equal entries are not always repeated. Among all 5,500 compounds or so, about 2,000 (36%) were called active. Another 18% or so got no clear call; they are omitted. No stated cut-off is given here; in the data, active means normalized growth mostly below about 0.91 (no sharp cut-off); inconclusive means no clear call, values can overlap the other calls; inactive means mostly above about 0.92. The list shows a part of the results.

Test: chemical genetic growth profiling, strain panel (AID 1159580);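 further: tested at 20 µM; growth read once vehicle control cultures reached saturation at 30 °C; 1 = growth at the plate median or of vehicle wells; lower values mean less growth of the strain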
Settings: S. cerevisiae deletion strains, growth OD

Measured: normalized growth

CC(CCC(=O)O)[C@H]1CCC2C3C(C[C@H](O)[C@@]21C)[C@@]1(C)CC[C@@H](O)C[C@H]1C[C@H]3O (some centres not stated)
inactive: locus YAL013W, strain DEP1, hits give low values 1.01 | locus YAL021C, strain ccr4, hits give low values 1.08 | locus YAL026C, strain drs2, hits give low values 1.03 | locus YAL030W, strain snc1, hits give low values 1.01 | locus YBL061C, strain skt5, hits give low values 1 | locus YBR009C, strain hhf1, hits give low values 1.05 | locus YBR021W, strain FUR4, hits give low values 0.995 | locus YBR023C, strain chs3, hits give low values 1.01 | locus YBR171W, strain sec66, hits give low values 1.02 | locus YBR229C, strain ROT2, hits give low values 1.01 | locus YBR231C, strain swc5, hits give low values 1 | locus YBR279W, strain paf1, hits give low values 1.02 | locus YCL011C, strain gbp2, hits give low values 1.02 | locus YCL016C, strain dcc1, hits give low values 1 | locus YCL029C, strain bik1, hits give low values 1.02 | locus YCL061C, strain MRC1, hits give low values 1.01 | locus YCL069W, strain vba3, hits give low values 1.02 | locus YCR088W, strain abp1, hits give low values 1.01 | locus YDL005C, strain med2, hits give low values 1.01 | locus YDL035C, strain GPR1, hits give low values 1.03 | locus YDL040C, strain nat1, hits give low values 1.02 | locus YDL074C, strain BRE1, hits give low values 1.02 | locus YDL101C, strain DUN1, hits give low values 1.02 | locus YDL185W, strain tfp1, hits give low values 1 | locus YDL192W, strain arf1, hits give low values 1.01 | locus YDR001C, strain nth1, hits give low values 1.02 | locus YDR069C, strain doa4, hits give low values 1.02 | locus YDR101C, strain arx1, hits give low values 0.985 | locus YDR137W, strain rgp1, hits give low values 0.991 | locus YDR159W, strain sac3, hits give low values 1.03 | locus YDR162C, strain NBP2, hits give low values 1.02 | locus YDR195W, strain ref2 1.03 | locus YDR297W, strain sur2, hits give low values 0.998 | locus YDR318W, strain mcm21, hits give low values 1.01 | locus YDR334W, strain swr1, hits give low values 1.03 | locus YDR335W, strain msn5, hits give low values 0.986 | locus YDR388W, hits give low values 1 | locus YDR392W, strain spt3, hits give low values 0.958 | locus YDR502C, strain sam2, hits give low values 1.01 | locus YEL003W, strain gim4, hits give low values 1.02 | locus YEL037C, strain rad23, hits give low values 1.03 | locus YEL061C, strain CIN8 (second series), hits give low values 1.02 | locus YEL061C, strain CIN8, hits give low values 1.03 | locus YER015W, strain faa2, hits give low values 0.982 | locus YER016W, strain bim1, hits give low values 0.99 | locus YER110C, hits give low values 1 | locus YER111C, strain swi4, hits give low values 1.03 | locus YER155C, strain BEM2 (second series), hits give low values 1.02 | locus YER155C, strain BEM2, hits give low values 1.01 | locus YER167W, strain BCK2, hits give low values 1.02 | locus YFR010W, strain ubp6, hits give low values 1.03 | locus YGL078C, strain dbp3, hits give low values 1.01 | locus YGL086W, strain mad1, hits give low values 1 | locus YGL167C, strain pmr1, hits give low values 0.995 | locus YGL173C, strain kem1, hits give low values 1.04 | locus YGL227W, strain vid30, hits give low values 1.01 | locus YGL240W, strain doc1, hits give low values 1.01 | locus YGL248W, strain PDE1, hits give low values 1.02 | locus YGL253W, strain hxk2, hits give low values 1.02 | locus YGR135W, strain pre9, hits give low values 0.993 | locus YGR252W, strain gcn5, hits give low values 0.965 | locus YHR013C, strain ard1, hits give low values 1.03 | locus YHR027C, strain rpn1, hits give low values 0.994 | locus YHR030C, strain SLT2, hits give low values 1.01 and 0.992 | locus YHR079C, strain IRE1 (second series), hits give low values 1 | locus YHR079C, strain IRE1, hits give low values 0.975 | locus YHR094C, strain hxt1, hits give low values 1 | locus YHR129C, strain ARP1, hits give low values 1.02 | locus YHR142W, strain chs7, hits give low values 1.05 | locus YHR200W, strain rpn10, hits give low values 0.994 | locus YIL066C, strain RNR3, hits give low values 1 | locus YIL073C, strain SPO22, hits give low values 1 | locus YIL125W, strain kgd1, hits give low values 1.01 | locus YIR030C, strain dcg1, hits give low values 1 | locus YJL092W, strain hpr5, hits give low values 1.01 | locus YJL095W, strain BCK1 (second series), hits give low values 1.01 | locus YJL095W, strain BCK1, hits give low values 1.02 and 0.977 | locus YJL115W, strain asf1, hits give low values 1.03 | locus YJL129C, strain trk1, hits give low values 1.05 | locus YJL134W, strain LCB3, hits give low values 1.01 | locus YJL154C, strain vps35, hits give low values 1.02 | locus YJL164C, strain tpk1, hits give low values 1.06 | locus YJL166W, strain qcr8, hits give low values 1.03 | locus YJL168C, strain set2, hits give low values 1.01 | locus YJL187C, strain SWE1 (second series), hits give low values 1.01 | locus YJL187C, strain SWE1, hits give low values 1.01 | locus YJR043C, strain POL32, hits give low values 0.994 | locus YJR066W, strain TOR1, hits give low values 0.93 | locus YKL009W, strain mrt4, hits give low values 0.959 | locus YKL068W, hits give low values 1.02 | locus YKL085W, strain MDH1 (second series), hits give low values 1 | locus YKL085W, strain MDH1, hits give low values 1 | locus YKL160W, strain elf1, hits give low values 0.995 | locus YKR001C, strain vps1, hits give low values 1.01 | locus YKR026C, strain gcn3, hits give low values 1.02 | locus YKR091W, strain srl3, hits give low values 1.02 | locus YLL001W, strain dnm1, hits give low values 0.989 | locus YLL026W, hits give low values 1.01 | locus YLL041C, strain sdh2, hits give low values 1.02 | locus YLR027C, strain aat2, hits give low values 1.02 | locus YLR039C, strain RIC1, hits give low values 1.09 | locus YLR058C, strain SHM2, hits give low values 1.02 | locus YLR102C, strain apc9, hits give low values 0.998 | locus YLR113W, strain HOG1, hits give low values 0.983 | locus YLR221C, strain rsa3, hits give low values 1.01 | locus YLR258W, strain gsy2, hits give low values 1.04 | locus YLR262C, strain YPT6 (second series), hits give low values 1.05 | locus YLR262C, strain YPT6, hits give low values 1.11 | locus YLR268W, strain sec22, hits give low values 0.986 | locus YLR320W, strain mms22, hits give low values 1.03 | locus YLR330W, strain CHS5, hits give low values 1.01 | locus YLR342W, strain FKS1 (second series), hits give low values 1.01 | locus YLR342W, strain FKS1, hits give low values 1 | locus YLR357W, strain rsc2, hits give low values 1.01 | locus YLR370C, strain arc18, hits give low values 0.999 | locus YLR371W, strain rom2, hits give low values 1 | locus YLR384C, strain iki3, hits give low values 0.991 | locus YLR418C, strain cdc73, hits give low values 0.994 | locus YML016C, strain PPZ1, hits give low values 1.03 | locus YML032C, strain rad52, hits give low values 0.995 | locus YML120C, strain ndi1, hits give low values 0.998 | locus YML124C, strain tub3, hits give low values 1.01 | locus YMR058W, strain fet3, hits give low values 1.03 | locus YMR078C, strain ctf18, hits give low values 1 | locus YMR125W, strain sto1, hits give low values 1.02 | locus YMR129W, hits give low values 0.991 | locus YMR205C, strain PFK2, hits give low values 1.02 | locus YMR223W, strain ubp8, hits give low values 1.02 | locus YMR231W, strain pep5, hits give low values 1.02 | locus YMR307W, strain GAS1, hits give low values 0.983 | locus YNL067W, strain RPL9B, hits give low values 1.02 | locus YNL071W, strain lat1, hits give low values 1.03 | locus YNL128W, strain TEP1, hits give low values 1.02 | locus YNL183C, strain NPR1, hits give low values 0.925 | locus YNL209W, strain ssb2, hits give low values 0.993 | locus YNL233W, strain BNI4, hits give low values 1.01 | locus YNL248C, strain rpa49, hits give low values 1.02 | locus YNL250W, strain rad50, hits give low values 1.01 | locus YNL271C, strain bni1, hits give low values 1 | locus YNL298W, strain CLA4, hits give low values 0.999 | locus YNL307C, strain MCK1, hits give low values 1 | locus YNL322C, strain KRE1 (second series), hits give low values 1.01 | locus YNR049C, strain mso1, hits give low values 0.986 | locus YNR052C, strain pop2, hits give low values 1.03 | locus YOL006C, strain TOP1, hits give low values 1.07 | locus YOL012C, strain htz1 1.17 | locus YOL147C, strain pex11, hits give low values 1.01 | locus YOR001W, strain rrp6, hits give low values 1.02 | locus YOR061W, strain CKA2, hits give low values 1.02 | locus YOR069W, strain VPS5, hits give low values 1.02 | locus YOR070C, strain gyp1, hits give low values 1 | locus YOR080W, strain dia2, hits give low values 1.01 | locus YOR083W, strain WHI5, hits give low values 1.01 | locus YOR106W, strain vam3, hits give low values 1.07 | locus YOR136W, strain idh2, hits give low values 1.01 | locus YOR144C, strain elg1, hits give low values 1 | locus YOR184W, strain ser1, hits give low values 1 | locus YOR231W, strain MKK1, hits give low values 0.981 | locus YOR265W, strain rbl2, hits give low values 1 | locus YOR270C, strain vph1, hits give low values 1.11 | locus YOR290C, strain snf2, hits give low values 0.982 | locus YOR316C, strain cot1, hits give low values 1 | locus YPL051W, strain arl3, hits give low values 1.01 | locus YPL078C, strain atp4, hits give low values 1.03 | locus YPL106C, strain sse1, hits give low values 1.01 | locus YPL240C, strain hsp82, hits give low values 0.996 | locus YPL256C, strain CLN2, hits give low values 0.957 | locus YPR119W, strain clb2, hits give low values 1 | locus YPR141C, strain kar3, hits give low values 1.01 | locus YPR163C, strain tif3, hits give low values 0.992 | locus YPR167C, strain met16, hits give low values 1.03 | strain wtn01, hits give low values 0.993
